Growth data for 18 molecules are collected here from PubChem BioAssay (NCI).

This is part of a sample that, as a whole, favours compounds with a hit. Of some 83,000 tested, about 20% had one in any assay.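 A percent growth of 40 corresponds to 60% growth inhibition; 0 means no net growth; -100 means all cells died. Active threshold: below 10.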 Values without a mark were called inactive. The source made the active and inactive calls.

Among the test systems are BT-549 breast; MDA-MB-435 melanoma; SW-620 colon; MCF7 breast; HCT-116 colon; KM12 colon; HCC-2998 colon.
Common to all, as to assay: NCI-60 one-dose screen, 48 h (100 = growth as untreated, 0 = no growth, -100 = all killed)
Conditions in all cases: 10 µM unless noted

Take `COc1ccc(NC2=C(Cl)C(=O)C(C)=C(C)C2=O)cc1OC`: the growth was 108% in the assay on BT-549 breast; 103% with MDA-MB-435 melanoma; 101% with SW-620 colon; 77.8% in the assay with MCF7 breast; 96.4% in the assay on HCT-116 colon; 55.2% in the assay with KM12 colon.
With `COc1ccc(-c2cc(C(=O)N=Nc3c(O)[nH]c4ccccc34)c3ccccc3n2)cc1OC`, the growth in the assay on BT-549 breast was 113%; in the assay on MDA-MB-435 melanoma, 98.1%; in the assay with SW-620 colon, 93.8%; in the assay with MCF7 breast, 89.9%; in the assay on HCT-116 colon it was 101%; in the assay with HCC-2998 colon it was 97.8%. Moreover, the growth with KM12 colon is 92%.
For the molecule `CCOC(=O)c1sc(NCC(=O)Nc2cccc([N+](=O)[O-])c2)c(C(=O)OCC)c1C`, the growth in the assay on BT-549 breast is -19.3% (active); in the assay with MDA-MB-435 melanoma, -82% (active); with SW-620 colon, 2.53% (active); in the assay with MCF7 breast, -4.78% (active); with HCT-116 colon it was 0.39% (active); in the assay with KM12 colon it was -9.01% (active).
`COC(=O)C(C)NS(=O)(=O)/N=C1\NC(=O)NC1=C(Cl)Cl` (stereo not drawn): the growth in the assay on BT-549 breast is 109%; with MDA-MB-435 melanoma, 105%; in the assay on SW-620 colon, 124%; in the assay with MCF7 breast, 98%; in the assay with HCT-116 colon, 102%; in the assay on HCC-2998 colon, 113%. In addition, the growth in the assay with KM12 colon is 105%.
`COc1ccc(C(=O)c2cc(C(=O)/C=C/c3c(Cl)cccc3Cl)c3cc(C)ccn23)cc1`: the growth in the assay with BT-549 breast was 119%; in the assay on MDA-MB-435 melanoma it was 99.6%; in the assay on SW-620 colon, 95.5%; in the assay on MCF7 breast, 98%; in the assay with HCT-116 colon it was 99.8%; with KM12 colon it was 100%.
Turning to `COc1ccc(/C=C2\SC(=Nc3cc(C)[nH]n3)NC2=O)cc1`, the growth in the assay with BT-549 breast was 90.5%; with MDA-MB-435 melanoma, 92.4%; in the assay on SW-620 colon, 97.1%; with MCF7 breast it was 85.5%; with HCT-116 colon, 97.2%; in the assay on HCC-2998 colon it was 99.8%. For the same molecule, the growth with KM12 colon is 89.8%.
In the case of `COc1cccc(COc2ccc(/C=C3/C(=O)Nc4cc(Cl)ccc43)cc2)c1`, the growth in the assay with BT-549 breast is 106%; with MDA-MB-435 melanoma, 99.9%; with SW-620 colon, 97.5%; in the assay with MCF7 breast it was 70.7%; in the assay with HCT-116 colon it was 93.7%; with HCC-2998 colon it was 102%. For the same molecule, the growth in the assay with KM12 colon is 97.1%.
Regarding `Cn1c(SCC(=O)c2cccs2)nc2ccccc2c1=O`, the growth was 108% with BT-549 breast; 103% with MDA-MB-435 melanoma; 99.7% in the assay with SW-620 colon; 62.4% in the assay on MCF7 breast; 93.9% with HCT-116 colon; 99.1% with KM12 colon.
Turning to `Cc1cc2nc3c4cc(Cl)ccc4n(CC(=O)NCCN(C)C)c3nc2cc1C`, the growth with BT-549 breast was 88.1%; with MDA-MB-435 melanoma, 67.9%; in the assay on SW-620 colon, -80.8% (active); in the assay with MCF7 breast, -19.8% (active); in the assay on HCT-116 colon it was -85.3% (active); in the assay on HCC-2998 colon, 82.6%. For the same molecule, in the assay with KM12 colon, the growth is 86.2%.
Consider `Clc1ccc2c(NCCCN3CCOCC3)c3oc4ccccc4c3nc2c1`, for which the growth was 104% with BT-549 breast; 36% in the assay on MDA-MB-435 melanoma; 21.8% with SW-620 colon; 16.6% in the assay on MCF7 breast; 20.1% with HCT-116 colon; 50.4% in the assay on HCC-2998 colon. Also, in the assay on KM12 colon, the growth is 32%.
As to `Clc1ccc2oc3c(NCCCn4ccnc4)c4ccccc4nc3c2c1`, the growth in the assay on BT-549 breast was 76.9%; in the assay with MDA-MB-435 melanoma, 26.7%; in the assay with SW-620 colon, 16.9%; in the assay with MCF7 breast, 8.8% (active); in the assay on HCT-116 colon it was 11.2%; in the assay with HCC-2998 colon it was 55.2%. Also, the growth in the assay with KM12 colon is 30.9%.
For `COc1ccc(NC2=CC(=O)C(C)=C(C)C2=O)cc1`, the growth in the assay with BT-549 breast is 119%; in the assay on MDA-MB-435 melanoma, 7.8% (active); in the assay on SW-620 colon, 101%; with MCF7 breast, 71.9%; with HCT-116 colon, 80.6%; in the assay on KM12 colon, 101%.
For the molecule `CCN1CCN(/C(=N\c2sc(-c3ccccc3)nc2-c2ccccc2)c2ccccc2)CC1`, the growth was 90.9% in the assay on BT-549 breast; 88% in the assay with MDA-MB-435 melanoma; 84.9% in the assay on SW-620 colon; 67.3% in the assay on MCF7 breast; 62.4% with HCT-116 colon; 77.1% with HCC-2998 colon. Moreover, the growth in the assay on KM12 colon was 59.8%.
Consider `CN1C(=O)N(c2ccccc2)C2N=C(N/N=C/c3ccccc3)SC21` (stereo not drawn), for which the growth is 52.4% with BT-549 breast; -24.9% (active) with MDA-MB-435 melanoma; 15.2% in the assay on SW-620 colon; 24% in the assay on MCF7 breast; 22.5% in the assay with HCT-116 colon; 51.5% with HCC-2998 colon. Moreover, the growth with KM12 colon was 22%.
Take `CC1=C(C)C(=O)C(Nc2cccc(C(F)(F)F)c2)=C(Cl)C1=O`: the growth in the assay on BT-549 breast was 121%; in the assay on MDA-MB-435 melanoma, 98.5%; in the assay on SW-620 colon, 17.1%; in the assay with MCF7 breast, 35.4%; with HCT-116 colon, 33.9%; in the assay on KM12 colon, 67.2%.
Turning to `CSc1ccc2c(c1)N(C(=O)/C(C#N)=C/c1c[nH]c3ccccc13)c1ccccc1S2`, the growth is 55.8% in the assay on BT-549 breast; 11.7% in the assay on MDA-MB-435 melanoma; 34.5% in the assay with SW-620 colon; 23.1% in the assay on MCF7 breast; 24.3% in the assay with HCT-116 colon; 24.5% in the assay on KM12 colon.
For `CCOc1ccc2nc(NC(=O)c3ccc(C(F)(F)F)cc3)sc2c1`, the growth with BT-549 breast was 98.5%; in the assay on MDA-MB-435 melanoma, 96.6%; with SW-620 colon, 103%; with MCF7 breast it was 98.6%; in the assay with HCT-116 colon, 102%; with KM12 colon it was 103%.
Take `CCCSc1nc(Nc2ccc(/C(C)=N\NC(N)=S)cc2)c(C#N)c(-c2ccc(OC)cc2)n1`: the growth is 82% in the assay with BT-549 breast; 70.7% with MDA-MB-435 melanoma; 103% in the assay with SW-620 colon; 69.1% with MCF7 breast; 45.3% in the assay with HCT-116 colon; 110% with HCC-2998 colon. For the same molecule, the growth in the assay with KM12 colon was 84.7%.
